Assay outcomes: PubChem, several laboratories
Sampled rows, rich in hits. Any-hit rate of the full collection: about 1.2%.
Rv3671c protease: inhibits the M. tuberculosis serine protease Rv3671c; P9WHR9; inhibition, % at 5.96 µM; actives 0.048% (n = 320,000); AID 2606; in the data active means inhibition above about 38%;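 further: extracellular domain of Rv3671c used as enzyme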
CCHF vOTU inh: blocks the CCHF virus ovarian tumor domain protease; CCHFV vOTU protease, Pep-AMC fluorescence; inhibition, % at 11.5 µM; actives 0.55% (n = 370,000); in the data active means inhibition above about 30%
Mtb bLac sens: beta-lactam sensitization of Mtb H37Rv; AID 434955; M. tuberculosis H37Rv growth with meropenem, percent inhibition; inhibition, % at 25 µM; actives 0.27% (n = 330,000);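 further: growth measured after seven days incubation then overnight dye step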
UGM FP inh: blocks M. tuberculosis UGM enzyme. P9WIQ1. purified UGM, fluorescence polarization probe displacement. inhibition, % at 10 µM. actives 0.06% (n = 320,000); in the data active means inhibition above about 10%, passing the limit was not always enough; inconclusive means no clear call, values can overlap the other calls
RecA splice inh: blocks M. tuberculosis RecA intein splicing | P9WHJ3 | cell-free RecA intein splicing, fluorescence | inhibition, % (no concentration beside the values) | actives 0.75% (n = 290,000); in the data active means inhibition above about 30%; inconclusive means no clear call, values can overlap the other calls
Target sequence (P9WHJ3 whole entry, looked up, canonical isoform): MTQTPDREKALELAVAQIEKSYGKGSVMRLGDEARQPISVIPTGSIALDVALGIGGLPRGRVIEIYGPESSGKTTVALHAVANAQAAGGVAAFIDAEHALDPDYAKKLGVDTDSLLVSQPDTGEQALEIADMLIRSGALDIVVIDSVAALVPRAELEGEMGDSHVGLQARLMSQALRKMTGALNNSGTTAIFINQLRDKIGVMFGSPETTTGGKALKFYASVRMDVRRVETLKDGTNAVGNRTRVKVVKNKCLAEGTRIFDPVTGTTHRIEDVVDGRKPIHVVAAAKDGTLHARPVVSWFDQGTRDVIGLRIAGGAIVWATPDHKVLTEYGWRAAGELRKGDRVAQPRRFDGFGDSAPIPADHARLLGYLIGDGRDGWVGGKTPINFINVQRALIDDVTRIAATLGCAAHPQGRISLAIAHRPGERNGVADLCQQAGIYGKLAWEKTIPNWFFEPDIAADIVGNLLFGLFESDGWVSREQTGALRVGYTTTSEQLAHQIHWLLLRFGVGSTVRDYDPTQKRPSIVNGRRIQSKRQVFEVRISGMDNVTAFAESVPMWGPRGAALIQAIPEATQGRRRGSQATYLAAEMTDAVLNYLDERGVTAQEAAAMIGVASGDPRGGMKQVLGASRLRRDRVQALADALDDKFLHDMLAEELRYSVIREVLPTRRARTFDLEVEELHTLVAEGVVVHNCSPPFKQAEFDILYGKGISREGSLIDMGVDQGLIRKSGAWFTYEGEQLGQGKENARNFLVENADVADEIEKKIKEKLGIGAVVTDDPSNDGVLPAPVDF
GFP chromo cs: counter-screen: blocks GFP chromophore formation; shares compounds with RecA splice inh; EC50, µM; cell-free GFP chromophore formation, fluorescence; actives 83% (n = 2,100)
A number is an active result; – = inactive; ? = inconclusive; · = not tested or not shown. Unless noted, how the calls were made is not given here.

SMILES | Rv3671c protease | CCHF vOTU inh | Mtb bLac sens | UGM FP inh | RecA splice inh | GFP chromo cs
Cc1ccc([C@@H]2CC=C(C(=O)O)[C@H](c3ccccc3)N2S(=O)(=O)c2ccc(C)cc2)cc1 | – | – | – | – | · | ·
O=C(NCCc1ccccc1)c1cccc2c1C(=O)c1ccc(N3CCOCC3)cc1S2(=O)=O | – | – | – | – | · | ·
O=C(Cc1ccccc1)NC1(O)C(=O)c2ccccc2C1=O | – | – | – | – | 66.1 | 11
CC(C)c1ccc(S(=O)(=O)/N=C2\C=C(NS(=O)(=O)c3ccccc3)C(=O)c3ccccc32)cc1 | – | 67.7 | – | – | 44.5 | 6.7
CSc1nc(-c2ccco2)nn1C(=O)Cc1ccccc1 | – | – | – | – | – | ·
Cn1cnc([N+](=O)[O-])c1S(=O)(=O)c1cccc(Cl)c1 | – | – | – | – | 61 | 27
CCc1cc(C(=O)c2ccc(C)cc2)c(NC(=O)CCl)s1 | – | – | – | 61 | 74 | 14
COC(=O)[C@]12C[C@H](CC(=O)NCC3CCCCC3)C(=O)N(Cc3cccc4ccccc34)C1=C[C@H](C1CCCC1)O[C@@H]2C | · | – | · | · | · | ·
Cc1ccc(-c2[nH]nc3c2C(c2ccc(OC(=O)N4CCOCC4)cc2)C(C#N)=C(N)O3)cc1 (stereo unspecified) | – | · | – | – | 82 | 11
COc1ccccc1NC1=C(N2CCCCC2)C(=O)c2ccccc2C1=O | – | · | – | – | 79.3 | 17.4
CCOC(=O)CC(=O)CSc1nc2c(sc(=S)n2-c2ccccc2)c(=O)[nH]1 | – | – | – | – | – | ·
Cc1[nH][nH]c(=O)c1C(c1ccc(Cl)cc1)c1c(C)[nH][nH]c1=O | – | – | – | – | 98.0 | 1.26
COc1ccc(-c2csc(CCN3N=C(C)CC3=O)n2)cc1 | – | – | – | – | 85.8 | 4.77
CCN1CCCCC(NC(=O)COCc2ccccc2)C1=O (stereo unspecified) | · | – | · | · | · | ·
O=C(Nc1ccccc1Cl)OC1CC2CC1[C@H]1CCCCN1[C@H]2Cc1ccccc1 (stereo partly specified) | · | – | · | · | · | ·
CCCc1[nH]nc2c1C(c1cc(OC)cc(OC)c1)C(C#N)=C(N)O2 (stereo unspecified) | – | – | – | – | 44 | 4
CC(=O)c1ccc(OCc2c(-c3ccccc3)nnn2CC(=O)NS(=O)(=O)c2ccc(C)cc2)cc1 | · | – | · | · | · | ·
CCOC(=O)[C@@]12CCCC3=C1N(CCC3)C(=O)[C@H]2CC(=O)NCCC(C)C | · | – | · | · | · | ·
COc1cccc(-c2cc(=O)[nH][nH]2)c1 | – | – | – | – | 97.9 | 2.18
Nc1ccc2ccc(NS(=O)(=O)N3CCCCC3)cc2c1 | · | – | · | · | · | ·
CC1=NN(c2ccccc2)C(=O)/C1=C/c1cccs1 | – | – | – | – | 85 | 6
Cc1cccc(NC(=O)[C@H]2CC(=O)O[C@@H]2c2ccccc2)c1C | · | – | · | · | · | ·
C=CCC12C=C(OC)C(=O)C(C1=O)C1c3ccccc3CC12 (stereo unspecified) | · | – | · | · | · | ·
CC1=C[C@]2(C[N+](Cc3ccccc3)=C(N)N2)n2c(=O)n(-c3ccccc3)c(=O)n2C1 | · | – | · | · | · | ·
O=C(OCCN1CCN(C2CN(Cc3cn(Cc4ccc([N+](=O)[O-])cc4)nn3)S(=O)(=O)C2)CC1)c1cc2ccccc2o1 (stereo unspecified) | · | – | · | · | · | ·
SMILES | Rv3671c protease | CCHF vOTU inh | Mtb bLac sens | UGM FP inh | RecA splice inh | GFP chromo cs
O=[N+]([O-])C(/C=C(/Cl)[N+](=O)[O-])=C(N1CCCCC1)N1CCCCC1 | – | – | ? | – | 49 | 20
O=C(NC1CCCCC1)C(c1cccnc1)N(C(=O)CCl)c1ccc(F)cc1 (stereo unspecified) | – | – | – | – | 73 | 11
COC(=O)c1cc([N+](=O)[O-])c(-n2ccnc2)c([N+](=O)[O-])c1 | – | – | – | – | 71.2 | 10.9
O=C(O)c1ccc(-n2ccnc2)c([N+](=O)[O-])c1 | – | – | – | – | – | ·
CCc1ccc(N2C(=O)C(Cl)=C(N3CCOCC3)C2=O)cc1 | – | – | – | – | 78 | 5.3
CCCCC[n+]1ccn(C2=C([O-])c3ccccc3C(=O)/C2=N\S(=O)(=O)c2ccc(Br)cc2)c1 | – | – | – | – | – | ·
Cc1ccc(N2C(=O)NC(=O)/C(=C/c3ccc(OC(=O)c4cccs4)cc3)C2=O)cc1 | – | – | – | – | 34 | 0.82
CC(=O)Nc1ccc(NC(=O)C(C)OC(=O)c2ccccc2NS(=O)(=O)c2cccs2)cc1 (stereo unspecified) | – | – | – | – | – | ·
CCCc1[nH]nc2c1C(CCc1ccccc1)C(C#N)=C(N)O2 (stereo unspecified) | – | – | – | – | 55 | 22
CN(Cc1cn(CC2CCCCC2)nn1)S(=O)(=O)c1ccccc1Br | · | – | · | · | · | ·
O=C(c1cccc(C(F)(F)F)c1)C1CCCN(Cc2ncc[nH]2)C1 (stereo unspecified) | – | – | – | – | 38 | –
COc1ccc(/C=C2/C(=O)N(c3cccc(F)c3)N=C2C)c(OC)c1 | – | – | – | – | 46 | –
C[C@@H]1CCN(C2CC2)S(=O)(=O)c2c(cccc2N2CC[C@@H](N(C)C)C2)O1 | · | – | · | · | · | ·
CCSC1(SCC)N=C(N)C2(C#N)C(c3ccc(F)cc3)C12C#N (stereo unspecified) | – | – | – | – | 49.7 | 38.3
CC(C)S(=O)(=O)C1=NSC2=NC(=O)/C(=C\c3ccc(OC(=O)c4ccco4)cc3)C(=N)N21 | – | – | – | – | 34 | –
COc1ccc(OCC(=O)OCC(=O)NC2CCCCC2C)cc1 (stereo unspecified) | – | – | – | – | · | ·
Cc1ccc(NC(=O)C2=C(c3ccccc3)S(=O)(=O)CCS2(=O)=O)cc1 | – | – | – | – | 94 | 1.9
O=C(COC(=O)c1cccs1)Nc1cccc(S(=O)(=O)NC2=NCCCCC2)c1 | – | – | – | – | – | ·
COC(=O)[C@]12C[C@H](CC(=O)NCc3cccc4ccccc34)C(=O)N(Cc3ccco3)C1=C[C@H](C(C)(C)C)O[C@@H]2C | · | – | · | · | · | ·
ONc1cccnc1-n1nc(C(F)(F)F)cc1C(F)(F)F | – | · | – | – | 82 | –
COc1ccc(S(=O)(=O)N2CCOC23CCN(S(=O)(=O)c2cc(C)ccc2OC)CC3)cc1 | – | – | – | – | – | ·
Cc1cc(OC(=O)c2ccccc2)n(CCC#N)n1 | – | – | – | – | 85 | 11
C#CCN1C(C(=O)OC)CN(CCCCCC)CCS1(=O)=O (stereo unspecified) | · | – | · | · | · | ·
O=C(Nc1ccc(F)cc1)OCc1cn(Cc2ccc(F)cc2F)nn1 | · | – | · | · | · | ·
Cc1ccc2c(c1)N(C(=O)CSc1nncn1C)C(C)(C)c1ssc(=S)c1-2 | – | – | – | – | 38.6 | 13.7
O=C(O)c1ccccc1C(=O)Nc1ccc(-n2nc(C(F)(F)F)cc2C(F)(F)F)cc1 | – | – | – | – | – | ·
CCCCCCCCN1C(=O)[C@@H](CC(=O)N2CCSCC2)C[C@@]2(C(=O)OC)C1=C[C@H](C(C)C)O[C@@H]2C1CC1 | · | – | · | · | · | ·
O=C1c2cccc(O)c2C(=O)c2c(O)cc(CO)cc21 | – | · | – | – | – | ·
O=C1/C(=C\c2cccc(O)c2O)SC(=S)N1Cc1ccccc1 | – | – | – | – | 36.3 | 38.6
